# From PubChem BioAssay
# HT1080NT lethal: kills 2HG-producing HT-1080-NT fibrosarcoma cells. HT-1080-NT fibrosarcoma viability, CellTiter-Glo ATP luminescence, 48 h. Potency, µM (top dose mostly 46.1 µM), hits mostly cytotoxic. 360,000 tested, 1.6% active. AID 686970;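 note: NT is the 2HG producing partner of a matched IDH1 knockdown line; nearly all actives have a fitted effect of over 55% in size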
#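 Viability of the 2HG-overproducing fibrosarcoma line after 48 hours of compound exposure at 37 degrees C was determined by luminescence with CellTiter-Glo, and concentration-effect curves were then fitted and categorized.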
# HT1080 IDH1KD tx: toxicity to HT-1080 IDH1 knockdown cells (counter line) | AID 686971 | Potency, µM (top dose mostly 46.1 µM), usual class: cytotoxic | 360,000 tested, 2% active | HT-1080 IDH1 knockdown viability, ATP luminescence, 48 h
#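 In this qHTS, HT-1080 cells depleted of IDH1 are exposed for 48 h at 37 °C to compound titrations. Toxicity is scored from CellTiter-Glo luminescence, with DMSO as full viability and medium alone as none.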
# KB-V1 cytotox: KB-V1 MDR subline cytotoxicity. AID 1347076. Potency, µM (titrated, usually from 46.1 µM), usual class: cytotoxic. 400,000 tested, 3.4% active. KB-V1 MDR cells viability, CellTiter-Glo, 72 h; note: nearly all actives have a fitted effect of over 60% in size
#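 KB-V1 cells (P-gp-expressing MDR subline of KB-3-1) in phenol-red-free DMEM with 10% FBS were exposed to library compounds over a concentration series for 72 h at 37 degrees C. Viability read by CellTiter-Glo luminescence; concentration-effect curves fitted after normalization.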
# MCF10A rereplic: DNA re-replication induction in MCF 10a cells. MCF 10A DNA re-replication, Hoechst nuclear intensity, 48 h. Potency, µM (series often up to 46.1 µM), usual class: activators. 350,000 tested, 2.9% active. AID 624296; note: nearly all actives have a fitted effect of over 50% in size
# KB-3-1 cytotox: kills parental KB-3-1 adenocarcinoma cells; Potency, µM (doses to about 46.1 µM), most hits filed as cytotoxic; KB-3-1 viability, CellTiter-Glo ATP luminescence, 72 h; AID 1347075; 400,000 tested, 1.4% active; note: nearly all actives have a fitted effect of over 60% in size
#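 Using CellTiter-Glo luminescence, growth of non-resistant KB-3-1 adenocarcinoma cells is assessed 72 h after pin-tool compound addition at 37 °C. Normalized responses across the concentration series yield fitted curves.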
# SW480 rerep: inducers of DNA re-replication in SW480 colon cancer cells; SW480 DNA re-replication, Hoechst DNA content imaging, 48 h; Potency, µM (doses to about 46.1 µM), usual class: activators; 340,000 tested, 1.8% active; note: nearly all actives have a fitted effect of over 55% in size
#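 Readout is total intensity of Hoechst-stained nuclei, excited at 405 nm and collected at 500-530 nm. Compound treatment lasted 48 hr at 37 C in 5% CO2 before staining.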
# Numbers stand for hits; - = inactive; ? = inconclusive; . = no result shown. Hits are enriched below; roughly 8% of the tested compounds scored in any of these assays. Calls come from the whole dose curve; as a rule, active = well fitted curve in the direction sought with a large enough effect; inconclusive = small, poorly fitted or top-dose-only effect, or another doubt; inactive = no such curve, though single readings can be large; an effect the other way counts as inactive or inconclusive.
SMILES,HT1080NT lethal,HT1080 IDH1KD tx,KB-V1 cytotox,MCF10A rereplic,KB-3-1 cytotox,SW480 rerep
CC12CCC(C(=O)Nc3ncc([N+](=O)[O-])s3)(OC1=O)C2(C)C (stereo not drawn),-,-,-,-,-,-
O=C(NCc1cccnc1)/C(=C\c1ccc(-c2cccc(Cl)c2)o1)S(=O)(=O)c1ccccc1,-,?,4.11µM,7.31µM,?,?
O=C(CCc1nc2ccccc2c(=O)[nH]1)NNC(=O)COc1cccc(F)c1,-,-,-,-,-,-
COc1cc(/C=C2\CCCc3c2nc2ccccc2c3C(=O)O)cc(OC)c1O,-,-,-,-,-,26µM
CCc1ccc(C(C)NC(=O)/C=C/c2ccc(Br)cc2)cc1 (stereo not drawn),-,-,?,-,-,-
CN(CC(=O)Nc1ccccc1Br)C(=O)COc1cccc2c1OC(C)(C)C2,-,-,-,-,-,-
CCc1cccc(CC)c1NC(=O)/C(C#N)=C/c1ccccc1C(F)(F)F,23µM,?,?,12µM,?,-
COc1ccc(OCC(=O)NNC(=O)c2ccccc2OCc2c(C)noc2C)cc1,-,-,-,-,-,-
COc1ccc(CCC(=O)Nc2cccc(S(=O)(=O)N3CCOCC3)c2)cc1OC,-,-,-,-,-,-
C=CCn1c(SCC(=O)Nc2ccc3c(c2)OCCO3)nnc1-c1ccco1,-,-,9.2µM,-,-,-
O=C(Nc1cccc(C(F)(F)F)c1)C1CCCN1S(=O)(=O)c1cccc2cccnc12 (stereo not drawn),-,-,2.6µM,-,-,-
C/C(=N\NC(=O)Cn1nc(C)c(Br)c1C)c1cccs1,-,-,15µM,-,-,-
CCC(C)(C)C1CCC2(CC1)NC(=S)N(c1ccccc1)N2 (stereo not drawn),?,18µM,-,?,?,-
COc1ccc(C(=O)N(C)c2ccccc2C(=O)NCCc2ccccc2)cc1,-,?,5.8µM,-,2.9µM,-
O=C(COc1ccccc1Cl)N1CCN(c2ccc([N+](=O)[O-])c(N3CCCCC3)c2)CC1,-,-,20.6µM,-,-,-
COc1cccc(NC(=O)c2ccc(NC(=O)C(C)(C)C)cc2)c1,-,-,23µM,-,-,-
CCN(CC(=O)Nc1ccccc1C(F)(F)F)C(=O)c1cc2c(s1)CCCCC2,-,-,-,?,-,-
COc1ccccc1NS(=O)(=O)c1ccc(NN=C2CCCCC2)c([N+](=O)[O-])c1,-,-,16µM,-,-,-
CCC(C)Sc1nc(O)c(Cc2ccccc2)c(=O)[nH]1 (stereo not drawn),-,-,-,-,-,-
CCOC(=O)c1c(NC(=O)/C=C\C(=O)O)sc(C)c1-c1ccccc1,?,?,-,21µM,-,?
Cc1cc(=O)oc2cc(OCC3CC(c4ccccc4)=NO3)ccc12 (stereo not drawn),11µM,?,8.2µM,4.1µM,7.3µM,5.2µM
CCc1ccc(C2NC(=S)NC3=C2C(=O)N(c2ccccc2OC)C(c2ccc(CC)cc2)N3)cc1 (stereo not drawn),-,-,?,?,-,?
COc1ccc(NC(=O)CSC2=Nc3ccccc3C3=NC(CC(=O)NCc4ccco4)C(=O)N23)cc1 (stereo not drawn),.,.,-,.,-,.
CCOC(=O)c1ccccc1NC(=O)Cn1c(=O)n(Cc2nc(C)no2)c(=O)c2ccccc21,.,.,-,.,-,.
CCOc1ccccc1C1N=C(N)Nc2nc3ccccc3n21 (stereo not drawn),.,.,-,.,-,.
SMILES,HT1080NT lethal,HT1080 IDH1KD tx,KB-V1 cytotox,MCF10A rereplic,KB-3-1 cytotox,SW480 rerep
CCc1nc2c(OCCOC)cccn2c1N(C)C(=O)c1ccco1,-,-,-,.,-,.
c1ccc(CN2CCN(c3ncnc4c3cnn4-c3ccccc3)CC2)cc1,.,.,-,.,-,.
C[C@@H]1CN([C@@H](C)CO)C(=O)CCCn2nncc2CO[C@@H]1CN(C)C(=O)Cc1ccccc1,-,-,-,.,-,.
Cc1cc(N2CCCC2)c(F)cc1/C=C\[N+](=O)[O-],?,?,?,?,?,29µM
C=CCNC(=O)/C(C#N)=C/c1ccccc1OCc1ccc(C(=O)OC)cc1,?,?,?,4.61µM,-,-
CCCN(Cc1nnc(-c2ccccc2Cl)o1)C(=O)COc1ccc(Cl)cc1,-,-,4.1µM,-,-,-
Cc1ccccc1Oc1nnc(-c2cccs2)c2ccccc12,-,-,-,-,-,-
COc1ccc(NC(c2ccc(F)cc2)c2nnc(-c3ccccc3Cl)o2)cc1Cl (stereo not drawn),.,.,-,.,-,.
CCOc1ccc(S(=O)(=O)Nc2ccc3oc(C)c(C(=O)OC(C)C)c3c2)cc1,.,.,13µM,.,?,.
CC1=NN(C(=O)c2cc(C)nn2C)C(O)(C(F)(F)F)C1 (stereo not drawn),-,-,-,-,-,0.517µM
COc1ccc(OC)c(NC(=O)c2ccc3c(c2)c(C)c(C)n3Cc2ccc(F)cc2)c1,.,.,-,.,-,.
Cc1ccc2nc(N/N=C\c3ccc([N+](=O)[O-])o3)nc(-c3ccccc3)c2c1,?,-,18µM,?,26µM,?
COCCNC(=O)C1CCC(Cn2c(=S)[nH]c3ccccc3c2=O)CC1 (stereo not drawn),-,-,-,-,-,-
Cc1ccc(C(C)C)c(OC/C(O)=C(\C#N)c2nc3ccccc3[nH]2)c1,?,?,?,16.4µM,-,?
O=C(Nc1cccc(C(F)(F)F)c1)C1CCCN1S(=O)(=O)c1cccc2nsnc12 (stereo not drawn),.,.,7.3µM,.,?,.
CC(C)CC(=NNC(=O)c1ccncc1)c1cc(Cl)ccc1O,?,0.82µM,?,?,?,1.2µM
COc1ccc(NC(=O)NCCn2nnc3cc(S(=O)(=O)N(C)C)ccc32)cc1,.,.,-,.,-,.
O=C(Nc1ccc2c(c1)OCCO2)C(c1ccnc2ccccc12)n1c(=O)c(-c2ccco2)nc2ccccc21 (stereo not drawn),-,-,-,.,-,.
Cc1ccc(OCCCCn2cnc3ccccc32)c(C)c1,-,-,?,-,-,-
c1ccc(CSc2nnc(-c3ccccc3)c(-c3ccccc3)n2)cc1,-,-,18µM,8.2µM,-,?
Cc1cc(C(=O)N2CCN(c3cccc(Cl)c3)CC2)c(C)o1,?,16µM,-,?,23µM,?
CCOC(=O)/C(=C\c1ccccc1)C(=O)c1cc(C(C)=O)c(Nc2ccccc2)s1,-,6.3µM,?,-,-,-
